Rows were chosen to be rich in hits. Some 7.3% of all compounds tested hit in one or more screens of this group.
VACV Venus inh: vaccinia inhibition (Venus reporter); 330,000 compounds, 0.46% hits; Vaccinia virus Venus reporter expression, fluorescence; Potency, µM (doses to about 36.5 µM), for the others: at the top dose activity change, negative = inhibition, most hits filed as inhibitors; calls by dose curve; tested in A549 cells; further: potency means the concentration at half of the fitted maximal effect; nearly all actives have a fitted effect of over 30% in size
FMDV inh: foot and mouth disease virus antiviral activity; AID 1159524; FMDV antiviral cell-based qHTS; 410,000 compounds, 1.2% hits; Potency, µM (titrated, usually from 57.9 µM), without a hit: top-dose activity change, negative = inhibition, usual class: inhibitors; calls by dose curve; tested in HEK293T cells; further: read-out not given here; potency means the concentration at half of the fitted maximal effect; nearly all actives have a fitted effect of over 45% in size
HCV inh: blocks hepatitis C virus; 340,000 compounds, 3.4% hits; Huh7.5.1 HCVcc-Cre infection, luciferase reporter, 44 h; Potency, µM (highest dose often 41.8 µM), without a hit: at the highest dose activity change, negative = inhibition, most hits filed as inhibitors; active means well fitted inhibition curve with a large enough effect; inconclusive means small, poorly fitted or top-dose-only effect, or another doubt; inactive means no such curve, though single readings can be large or run the other way; further: potency means the concentration at half of the fitted maximal effect
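Compounds are dispensed onto cells plated 4 h earlier at 1,000 per well, with HCVcc-Cre virus (about 0.5 moi) added next. Following 44 h of culture, luminescent signal is measured for 15 sec after 15 min with substrate at room temperature.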
Vaccinia mCherry: vaccinia inhibition (mCherry reporter); Potency, µM (highest dose often 36.5 µM), for the others: at the top dose activity change, negative = inhibition, most hits filed as inhibitors; AID 720579; Vaccinia virus mCherry reporter infection, fluorescence; 310,000 compounds, 0.63% hits; calls by dose curve; tested in A549 cells; further: potency means the concentration at half of the fitted maximal effect; nearly all actives have a fitted effect of over 35% in size
HCMV antiviral: blocks human cytomegalovirus replication | activity change, negative = inhibition, % at 57.5 µM | 410,000 compounds, 4.5% hits | HFF cells, HCMV-luciferase reporter, 72 h; active compounds read low; in the data active means activity change below about -60%; inconclusive means no clear call, values can overlap the other calls; inactive means above about -39%
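After 16 h attachment at 37C, HFF cells received test compound and HCMV-luciferase (1 PFU/cell); reporter luminescence read 72 h later, data normalized against buffer-only and known inhibitor Salinomycin.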
The depositor's hits bear a star; i = inactive; ? = inconclusive; . = no result shown; + = active, no number; ! = repeats disagree; [ ] = dose if it differs, or a comment. On the % scale 0 is the no-effect control and ±100 the full control effect.

SMILES	VACV Venus inh	FMDV inh	HCV inh	Vaccinia mCherry	HCMV antiviral
COc1cccc(Cn2c(=O)c(-c3cccs3)nc3cnc(N(C)C)nc32)c1	.	-1.8%	.	.	.
O=C(NCc1ccccc1)/C(=C/c1ccc(OC(F)F)cc1)c1ccccc1	?	-6.7%	22.4µM*	-19.7%	?
COc1ccc(CNCCC(c2ccccc2)c2ccc3c(c2)OCO3)cc1 (centres undefined)	?	-20.8%	10µM*	?	-18.3
COCCn1c(=NC(=O)CSCC(=O)N2CCOCC2)sc2cc(C)ccc21	-11.1%	-10.5%	-1.9%	i	31.5
CCCC1NC(=O)c2cccnc2-n2c1nc1cc(C)cc(C)c1c2=O (centres undefined)	?	-20.4%	.	?	-8.5
CC(=O)N1C[C@@H](CO)[C@@H](N(C)C(=O)C(C)(C)C)C[C@H]1c1ccccc1	12.8%	-12.3%	.	63.9%	-18.4
CC(O)(CS(=O)(=O)Cc1ccc(Cl)cc1)C(=O)Nc1cccc(C(F)(F)F)c1 (centres undefined)	.	-12.0%	-0.5%	.	-102.6*
O=C1/C(=C\c2ccc(-c3ccccc3[N+](=O)[O-])o2)C(c2ccccc2)=NN1c1ccccc1	.	-1.7%	-15.1%	.	-31.1
O=S(=O)(c1ccc(Cl)cc1Cl)N1CCCC1c1cccnc1 (centres undefined)	-9.3%[7.34 µM]	-8.0%	-9.4%	-2.4%[7.34 µM]	-26.6
COc1ccccc1C=NN=C(NN=Cc1ccccc1OC)NN=Cc1ccccc1OC	?	?	12.6µM*	?	25.9
C=CCn1c(O)c(C2=c3ccccc3=NC2=O)c2ccccc21	-22.3%	28.2µM*	5.4%	-26.9%	10.4
COc1cc([N+](=O)[O-])cc(/C=N/NC(=O)c2cccnc2)c1O	.	-10.0%	16.1%	.	-88.1*
COCCn1c(=O)cnc2cnc(N3CCNCC3)nc21	.	-6.9%	.	.	.
CN(C(=O)CSc1nc2ccc(NC(=O)COc3ccccc3Cl)cc2s1)c1ccccc1	?	?	.	-17.6%	-12.3
O=c1c2c3c(sc2ncn1/N=C/c1ccc([N+](=O)[O-])o1)CCCC3	-2.9%	28.2µM*	14.2%	.	-6.2
Cc1ccc(OCCC(=O)N(CCC(C)C)c2c(N)n(Cc3ccccc3)c(=O)[nH]c2=O)cc1	-25.8%	-19.0%	-4.0%	-4.4%	.
Cc1onc(-c2c(F)cccc2Cl)c1C(=O)OCC(=O)N(C)c1ccccc1	-20.5%	0.0%	.	-17.3%	-27.3
CCOC(=O)N1CCN(Cc2nc3cc(NC(=O)CC)ccc3n2C(C)C)CC1	-20.5%[7.34 µM]	?	.	-25.6%[7.34 µM]	-9.5
COCCCN1C(=O)c2[nH]nc(-c3ccccc3O)c2C1c1ccc(OCc2ccccc2)cc1 (centres undefined)	-8.8%[7.34 µM]	?	.	-11.3%[7.34 µM]	-95.8*
CCCN1CCN(C(=O)c2cc(COc3ccc(F)cc3F)on2)CC1	-18.5%	1.5%	.	-5.6%	-2.3
CCN1CCN(Cc2ccc(NC(=O)c3cc(NC(=O)c4cc(-c5ccc(OC)cc5)n[nH]4)cc(OC)c3)cc2C(F)(F)F)CC1	10µM*	13.5%	?	?	51.8
Cn1c(NN=O)nc2ccccc21	?	1.8%	?	?	-100.0*
c1cc2ccc3ccc(CN4CCOCC4)c4ccc(c1)c2c34	-20.6%	.	10µM*	i	11.6
c1ccc2c(c1)[nH]c1c(N3CCOCC3)ncnc12	-22.6%	.	?	?	-31.5
CC(C)=CCC/C(C)=C/CNC(=O)C[C@H]1C[C@H](C(=O)N2CCOCC2)[C@@]2(C)c3[nH]c4cc(-c5ccco5)ccc4c3CCN2C1=O	11.2µM*	?	?	?	.
SMILES	VACV Venus inh	FMDV inh	HCV inh	Vaccinia mCherry	HCMV antiviral
COc1ccc2[nH]c3c(N4CCN(Cc5ccc6c(c5)OCO6)CC4)ncnc3c2c1	?	?	?	.	-26.2
O=C(COC(=O)/C=C/c1ccccc1Cl)NC1CCCC1	.	18.7%	2.6%	.	-37.3
O=C1C(n2ccc3ccccc32)c2ccccc2N1Cc1ccc(C(F)(F)F)cc1 (centres undefined)	.	.	.	.	21.3
CC1CC1c1ccc(/C=C(\C#N)C(=O)Nc2cc(Cl)ccc2Cl)o1 (centres undefined)	-14.7%	-3.5%	?	i	14.8
COc1ccc(CCNC(=O)c2cnn(-c3ccc(F)cc3)c2C2CCN(C(=O)OC(C)(C)C)CC2)c(OC)c1	-29.6%	0.0%	.	-23.9%	-20.3
CCOc1ccc(Nc2nc(N)c(C(=O)c3ccccc3Cl)s2)cc1	-21.9%[7.34 µM]	18.1%	.	-24.8%[7.34 µM]	-90.3*
COc1ccc(OCC(=O)Nc2ccc(OC)c(S(=O)(=O)N3CCCCC3)c2)cc1	?	-15.4%	10µM*	?	-25.4
O=C(Cc1c(Cl)cccc1Cl)OCC(=O)N1CCc2ccccc2C1	-10.0%	2.8%	34.8%	i	-101.3*
O=C1O[C@@H](c2ccccc2)C[C@@H](O)C(=O)CCCc2ccccc21	0.4%	-21.6%	.	-16.3%	-1.8
O=c1ccc2ccccc2n1Cc1cccc(F)c1	.	10.0%	8.6%	.	-62.3*
CN(C)CCCNC(=O)/C(=C\c1ccc(-c2ccc(Br)cc2)o1)NC(=O)c1ccccc1	12.6µM*	?	?	11.2µM*	?
CCC[C@@H](CNC)NC[C@H](Cc1ccccc1)NCCCCc1ccccc1	?	-19.9%	?	?	?
COc1ccccc1N1CCN(CCCNC(=O)c2nnc(Cc3c(F)cccc3Cl)o2)CC1	-13.1%	-16.1%	.	-21.3%	-5.6
COc1ccc(C(=O)Nc2ccc(N3CCCCCC3)cc2)cc1S(=O)(=O)N1CCOCC1	.	-49.2%	8.91µM*	.	-85.7*
CCn1c2ccccc2c2cc(NC(=O)COC(=O)c3ccccc3O)ccc21	2.3%	-0.8%	11.2µM*	-1.6%	-15.6
C=C1C(=O)OC2C1C(OC(=O)C(C)=CC)CC(=C)C1C(O)C3OC3(C)C21O (centres undefined)	-14.6%	28.2µM*	-28.0%	-0.9%	?
CCOC(=O)C1CCN(S(=O)(=O)c2cc3c4c(c2)CC(=O)N4CCC3)CC1	-1.6%	0.0%	.	-14.0%	10.1
CCc1ccccc1NC(=S)N(CCc1ccncc1)C(C)C	.	-8.4%	10.2%	.	-92.6*
Cc1noc2ncnc(Sc3ccc(Cl)cc3)c12	-3.1%	?	?	.	-79.2*
COc1cc2sc(-c3ccccc3OC)c(-c3ccc(O)cc3)c2cc1OC	-24.9%	-18.0%	11.2µM*	?	48.8
O=c1c2ccccc2nnn1CSc1nnc(COc2ccc(Cl)cc2)n1Cc1ccco1	.	0.2%	?	.	-60.0*
Oc1cc(-c2cccnc2)cc2cccnc12	.	-17.8%	.	.	-93.9*
CCn1cc2nc(SCc3cccc(OC)c3)n(Cc3ccc(Cl)cc3)c(=O)c2n1	-25.4%	-25.8%	.	-25.1%	-24.3
O=C(NCC1CCN(Cc2ccc(Cl)cc2)CC1)C1CCCN(c2ncnc3c2nc2n3CCCCC2)C1 (centres undefined)	.	10µM*	?	.	-78.6*

Screening data deposited in PubChem by National Center for Advancing Translational Sciences (NCATS).
